According to PubChem BioAssay AID1628 (Sanford-Burnham Center for Chemical Genomics, 2009):
In all, about 190,000 compounds went through this assay and about 930 (0.49%) were called active.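 How the source made its calls: active means z-score of insulin promoter reporter brightness in nuclei below -3 at 5 µM, with at least 500 cells counted; inconclusive means wells with under 500 cells, flagged as toxic or sparse; inactive means the rest.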 This is one part of the list. Measured potencies and affinities stand elsewhere.

Assay: decrease of insulin promoter-GFP reporter – imaging, high-content screening, mouse beta cells (AID 1628)
Settings: MIN6 insulin promoter GFP reporter, at 5 µM, active compounds read low
With `Cc1nn(C)cc1CNC(=O)c1cc2n(n1)C(C(F)(F)F)CC(c1cccs1)N2` (stereo not given) the z-score was -3.69 (active).
In the case of `CNC(=O)C1CC(=O)N/C(=N/N=C(\C)c2cccs2)S1` (stereo not given), the z-score is reported as 3.72 (inactive).
In the case of `COCCN(C(=S)Nc1ccc(C)cc1C)C(C)c1cccs1` (stereo not given), the z-score is reported as 1.14 (inactive).
For `Cc1sc2ncnc(N3CCCCC3C)c2c1C` (stereo not given), the z-score was -4.4 (active).
With `CCS(=O)(=O)N1Cc2ccccc2CC1C(=O)OCC(=O)Nc1ccc(C)cc1` (stereo not given) the z-score was 5.05 (inactive).
With `CCOC(=O)C1CCCN(CC(=O)Nc2c(C(=O)OC)[nH]c3ccc(C)cc23)C1` (stereo not given) the z-score was -3.29 (active).
With `CCCCn1c(CCC(=O)O)nc2cc(S(=O)(=O)N(C)C)ccc21` the z-score was -3.06 (active).
In the case of `N#C/C(=C/c1ccc(-c2ccc(S(N)(=O)=O)cc2)o1)c1nc2ccccc2s1`, the z-score is reported as 16.5 (inactive).
In the case of `CCOc1ccc(C2C(C(=O)O)c3ccccc3C(=O)N2CCN2CCOCC2)cc1` (stereo not given), the z-score is reported as 4.94 (inactive).
In the case of `CCOC(=O)C1CCN(S(=O)(=O)c2ccc3c(c2)CCCN3C(C)=O)CC1`, the z-score is reported as -4.86 (active).
For `CSc1nc(-c2ccco2)nn1C(=O)c1ccco1`, the z-score was -6.58 (active).
In the case of `C=CCN1C(=O)/C(=C/C=C2/N(CC)c3ccc(S(=O)(=O)N(C)C)cc3N2CC)SC1=S`, the z-score is reported as 17.1 (inactive).
In the case of `Cc1ccccc1OCC(=O)OC1CCN(C)CC1`, the z-score is reported as 8.59 (inactive).
In the case of `COc1ccccc1NC(=O)c1ccc(-c2ccccc2[N+](=O)[O-])o1`, the z-score is reported as 1.05 (inactive).
For `O=C1c2cccc3c(O)ccc(c23)C(=O)N1Cc1ccco1`, the z-score was 12.8 (inactive).
For `O=C(NCc1cccnc1)c1ccc(CN2CCc3ccccc3C2)cc1`, the z-score was 0.66 (inactive).
In the case of `CN(/C(=N\S(=O)(=O)c1ccccc1)c1ccccc1)c1ccc(O)cc1`, the z-score is reported as 1.42 (inactive).
For `C[n+]1cc(C(=O)N2CCCCC2)ccc1/C=C/c1c[nH]c2ccccc12`, the z-score was 3.95 (inactive).
For `Cc1ccc(SCCC(=O)N/N=C/c2ccncc2)cc1`, the z-score was 1.59 (inactive).
In the case of `O=C(Nc1ccc(F)cc1)Nc1cc(OCC(F)(F)F)cc(OCC(F)(F)F)c1`, the z-score is reported as -3.21 (active).
For `C/C(=N\NC(=O)c1cccc(N/N=C(\C)c2cc(O)ccc2O)c1)c1cc(O)ccc1O`, the z-score was -4.19 (active).
With `CN1CCN(C(=O)/C(=C\c2cccs2)NC(=O)c2cccs2)CC1` the z-score was 6.06 (inactive).
With `O=c1[nH]c(/C(Cl)=C/c2cccc(F)c2)nc2cc(C(F)(F)F)ccc12` the z-score was -4.9 (active).
For `COc1cccc2c(=O)n(CC(=O)Nc3cccc(F)c3)ccc12`, the z-score was 3.43 (inactive).
In the case of `COc1ccc2c(c1)C(C)=CC(C)(C)N2C(=O)CNCc1ccc2c(c1)OCO2`, the z-score is reported as -4.43 (active).
In the case of `Cc1ccc(C(C)C)c(OCc2nn(CC(=O)c3ccc(Cl)cc3)c3[n+]2CCCCC3)c1`, the z-score is reported as -4.3 (active).
In the case of `Cc1cc2oc(=O)cc(CN3CCN(C/C=C/c4ccccc4)CC3)c2cc1O`, the z-score is reported as -3.48 (active).
In the case of `COc1ccc(-c2csc(NC(=O)c3ccccc3NS(=O)(=O)c3ccc(F)c(F)c3)n2)cc1`, the z-score is reported as -4.95 (active).
With `CCc1cc2c(CN3CCN(CCO)CC3)cc(=O)oc2cc1O` the z-score was 3.59 (inactive).
In the case of `Cc1ccccc1C(=O)Nc1cccc(NC(=O)Cn2cnc3c(=O)n(C)c(=O)n(C)c32)c1`, the z-score is reported as -5.95 (active).
With `CCOC(=O)c1ccc(NC(=O)COc2ccc(S(=O)(=O)NC(C)CC)cc2)cc1` (stereo not given) the z-score was 3.08 (inactive).
With `Cc1cccc(Nc2nc(N)nc(CN3CCN(c4ccccc4)CC3)n2)c1` the z-score was -1.36 (inactive).
For `CSc1nsc(/C=C/Nc2ccc(C)cc2)c1C#N`, the z-score was 3.5 (inactive).
With `CN1/C(=C\C=C2/C(=O)Oc3ccccc3C2=O)C(C)(C)c2ccccc21` the z-score was 8.51 (inactive).
For `Cc1[nH]n(-c2ccc([N+](=O)[O-])cc2)c(=O)c1C=NCCN1CCN(C(=O)c2ccccc2F)CC1`, the z-score was 4.48 (inactive).
With `CCc1nc(C)cn1S(=O)(=O)c1cc(OC)c(C)cc1C` the z-score was -4.29 (active).
For `CC(C)Sc1nc(SCC(=O)NCc2ccco2)c2c3c(sc2n1)COC(C)(C)C3`, the z-score was -3.28 (active).
With `COC(=O)c1[nH]c2ccc(F)cc2c1NC(=O)CCN1CCN(Cc2ccc3c(c2)OCO3)CC1` the z-score was -3.4 (active).
In the case of `Nc1nc(-c2ccc(Cl)cc2)c(N=Nc2ccc(S(=O)(=O)N3CCOCC3)cc2)s1`, the z-score is reported as 3.8 (inactive).
In the case of `CCC(/C=C1\Sc2ccc(OC)cc2N1CC)=C\c1sc2ccc(OC)cc2[n+]1CCCS(=O)(=O)[O-]`, the z-score is reported as -3.29 (active).
For `Brc1ccc(Oc2nsnc2N2CCOCC2)cc1`, the z-score was 3.88 (inactive).
In the case of `CC(C)(C)c1cc(CCC(=O)NNC(=S)NC(=O)c2ccccc2)cc(C(C)(C)C)c1O`, the z-score is reported as -4.33 (active).
In the case of `CCCn1c(CN2CCN(c3cccc(Cl)c3)CC2)nc2c1c(=O)n(C)c(=O)n2C`, the z-score is reported as -6.4 (active).
For `CCN1/C(=C/c2ccc3cc(C)ccc3[n+]2CC)Sc2ccccc21`, the z-score was 16.5 (inactive).
With `Cc1ccccc1-c1nnc(-c2ccc(Cl)cc2)o1` the z-score was 3.54 (inactive).
In the case of `COc1c2ccoc2nc2c(OC)c(O)ccc12`, the z-score is reported as -0.14 (inactive).
In the case of `OC1(c2cccc(C(F)(F)F)c2)CCN(c2ncnc3c2[nH]c2ccc(F)cc23)CC1`, the z-score is reported as -4.94 (active).
For `CCC(c1nnnn1CCc1ccccc1)N(Cc1ccco1)Cc1cc2cccc(C)c2[nH]c1=O` (stereo not given), the z-score was -3.08 (active).
For `CS(=O)(=O)N1CCc2cc(-c3csc(NC(=O)Cc4cccs4)n3)ccc21`, the z-score was -3.24 (active).
With `Cc1ccc(C2C3CN(C(C)C)CC=C3C(C#N)=C(N)C2(C#N)C#N)cc1` (stereo not given) the z-score was 10.3 (inactive).
With `CCOC(=O)Cc1csc(NC(=O)c2sc3nc4c(C)cc(C)cc4cc3c2N)n1` the z-score was 4.73 (inactive).
With `COC(=O)CN(C(=O)CSc1nnc(-c2cccc(OC)c2)o1)c1ccc(OC)cc1` the z-score was -0.85 (inactive).
In the case of `N#CCc1nc(CSc2nc3ccccc3s2)cs1`, the z-score is reported as 4.03 (inactive).
With `Cc1c(-c2ccc(O)cc2)nc2nc(-c3ccccc3)c(-c3ccccc3)nn12` the z-score was 17.8 (inactive).
With `O=C(NC1CCCC1)c1c[nH]c2ccc(F)cc2c1=O` the z-score was -3.28 (active).
In the case of `COC(=O)c1sc2ccccc2c1-n1cccc1C(=O)C(=O)Nc1ccc(F)cc1`, the z-score is reported as 5.4 (inactive).
For `COC(=O)c1cccc(N2C(=O)c3cccnc3C2=O)c1`, the z-score was 0.1 (inactive).
For `COc1cccc(NC(=O)CSc2nncn2N)c1`, the z-score was 0.29 (inactive).
With `Oc1ccc2ccccc2c1N=Nc1ccccn1` the z-score was -8.6 (active).
With `CCOc1ccc(N2CC(C(=O)NCc3ccc(F)cc3)CC2=O)cc1` (stereo not given) the z-score was -5.37 (active).
For `Cn1cc(/C=C2\SC(=S)N(NC(=O)c3cccc(Cl)c3)C2=O)c2ccccc21`, the z-score was 7.3 (inactive).
With `CCOC(=O)c1c(NC(=O)c2nn(CC)cc2Br)c(C#N)cn1-c1ccccc1` the z-score was -3.62 (active).
For `COc1ccc(C(=O)/C=C/c2ccccc2)c(O)c1`, the z-score was -0.73 (inactive).
For `CC(=O)Nc1ccc(NC(=O)C(=O)c2cn(CC(=O)N3CCCCC3)c3ccccc23)cc1`, the z-score was 2.61 (inactive).
For `COc1ccc(NC(=O)/C(C#N)=C\c2ccc(N3CCOCC3)o2)cc1`, the z-score was 3.17 (inactive).
For `CCOC(=O)N1CCN(S(=O)(=O)c2ccc3c(c2)oc(=O)n3C)CC1`, the z-score was 3.1 (inactive).
With `Cc1ccc(CN=Cc2[nH]c3ccc(Br)c(Cl)c3c2O)cc1` the z-score was 9.43 (inactive).
For `COc1cc(C)c(Cl)cc1S(=O)(=O)NCc1ccncc1`, the z-score was -4.94 (active).
In the case of `O=[N+]([O-])c1ccc2c(c1)C(N1CCOCC1)/C(=C/COc1ccc3ccccc3c1Br)O2` (stereo not given), the z-score is reported as -5.36 (active).
In the case of `COc1ccc(/C=C2\CC/C(=C\c3ccc(OC)cc3OC)C2=O)c(OC)c1`, the z-score is reported as 5.49 (inactive).
In the case of `CCCNC(=O)Cc1cc(=O)[nH]c(=O)[nH]1`, the z-score is reported as -3.04 (active).
For `S=C(Nc1ccc(Nc2ccccc2)cc1)Nc1ccccn1`, the z-score was -3.32 (active).
For `COC(=O)c1cc(NC(=O)c2cccc(Cl)c2)c(=O)oc1/C=C/Nc1cc(C)cc(C)c1`, the z-score was 14.9 (inactive).
With `CC(C)(C)NC(=O)N1CCC(CO)(Cc2ccccc2Cl)CC1` the z-score was -3.59 (active).
With `CCN(C(=S)Nc1cccnc1)c1cccc2ccccc12` the z-score was -3.01 (active).
For `CC1CCc2c(C(=O)N3CCN(S(=O)(=O)c4cccs4)CC3)csc2C1` (stereo not given), the z-score was -3.81 (active).
With `N#C/C(=C/c1ccc(N2CCCCCC2)o1)c1cccc(F)c1` the z-score was 15.9 (inactive).
In the case of `CCOC(=O)CC1C(=O)NCCN1c1nc2c(C)cccn2c(=O)c1/C=C1\SC(=S)N(CC(C)C)C1=O` (stereo not given), the z-score is reported as 16.9 (inactive).
In the case of `COC(=O)c1c(NC(=O)CN2CCN(Cc3ccc4c(c3)OCO4)CC2)sc(C)c1C`, the z-score is reported as -5.05 (active).
In the case of `O=C(c1csc2ccccc12)N1CCCCCC1`, the z-score is reported as -4.36 (active).
With `COC(=O)c1c[nH]n2c(=O)c(Cc3ccc(F)cc3Cl)c(C)nc12` the z-score was 3.42 (inactive).
With `Cc1ccc(NC(=O)/C=C/c2ccc([N+](=O)[O-])s2)c(C)c1` the z-score was 13.3 (inactive).
For `COc1ccc(C(=O)/C=C/c2ccc(N(C)C)cc2)c(OC)c1`, the z-score was 15.9 (inactive).
For `COc1ccc(C2CC(=O)N(CCCN(C)CCc3ccc(OC)c(OC)c3)C2)cc1` (stereo not given), the z-score was 1.63 (inactive).
With `COc1ccc(S(=O)(=O)N2CCCCC2)cc1NC(=O)CSc1ncnc2ccccc12` the z-score was -4.48 (active).
For `Cc1ccc(C)c(N=Nc2ccc(O)c3ncccc23)c1`, the z-score was -4.77 (active).
For `COc1ccc(C(=O)CSc2nnc(Cn3cnc4ccccc43)o2)cc1`, the z-score was -3.47 (active).
With `CCCCCOC(=O)Cn1c(N2CCCCCC2)nc2c1c(=O)[nH]c(=O)n2C` the z-score was -0.48 (inactive).
For `Cn1c(=O)[nH]c(=O)c2c1nc(N1CCCCC1)n2CCCSc1nc2ccccc2s1`, the z-score was 0.01 (inactive).
With `CC(C)(CNS(=O)(=O)c1ccc(Cl)cc1)N1CCCCC1` the z-score was 3.62 (inactive).
With `CCOC(=O)Cn1c(=O)c(-c2cc(Br)ccc2N)nc2ccccc21` the z-score was 6.82 (inactive).
For `Oc1[nH]c2c(Cl)cc(Cl)cc2c1N=NC(=S)NCC1CCCO1` (stereo not given), the z-score was -3.65 (active).
For `Cc1sc2ncnc(Sc3ccccc3C(=O)Nc3ccc(Br)cc3)c2c1C`, the z-score was -5.49 (active).
With `COc1ccc2nc(N/C(N)=N/C(=S)Nc3ccccc3)nc(C)c2c1` the z-score was 2.22 (inactive).
For `COCCNC(=O)c1ccc2ccccc2n1`, the z-score was 1.76 (inactive).
